A selection: hits, their analogues and other compounds. The true share with any hit is near 7.8%.
NOMO-1 viab: STK33 inhibitor candidate reducing NOMO-1 cell viability. NOMO-1 AML viability, CellTiter-Glo luminescence, 72 h. 37,000 compounds, 7.5% hits. AID 2330. inhibition, % (concentration not given with the values); in the data active means inhibition above about 80%; inconclusive means no clear call, values can overlap the other calls
MITF inhib: MITF inhibition; TRPM1 promoter luciferase, luminescence, 24 h; inhibition, % (test concentration not listed); 37,000 compounds, 0.28% hits; in the data active means inhibition above about 85%; inconclusive means no clear call, values can overlap the other calls; inactive means below about 68%;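 further: human melanocyte line stably carrying TRPM1 promoter luciferase reporter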
Hedgehog inh: Sonic Hedgehog pathway inhibition. 22,000 compounds, 2.1% hits. Shh-LIGHT2 Gli-luciferase reporter, 30 h. inhibition, % (no concentration beside the values). AID 2313;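 active means mean inhibition across valid replicates above about 65%, limit read from the data; inconclusive means mean under the limit, yet half or more replicates past it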;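 further: pathway switched on by Shh-conditioned medium diluted 1 in 25 in low serum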
* hit, by the source's call; ? = inconclusive; . = not tested or not shown.

SMILES	NOMO-1 viab	MITF inhib	Hedgehog inh
C[C@@H]1CN([C@H](C)CO)C(=O)Cc2cc(NS(=O)(=O)c3ccc(F)cc3)ccc2O[C@@H]1CN(C)Cc1ccc(C(=O)Nc2ccccc2N)cc1	91*	18	.
C[C@@H]1CCCCO[C@@H](CN(C)Cc2ccc(C(F)(F)F)cc2)[C@@H](C)CN([C@H](C)CO)C(=O)c2cc(NC(=O)Nc3ccc(C(F)(F)F)cc3)ccc2O1	107*	-1	24
O=C(c1cccc(Cl)c1)N1CCOCC1	4	6	-12
CN(C)c1ccc(/C=C2/C(=O)Nc3ccccc32)cc1	40	-40	-21
Cc1cc(OCC(=O)Nc2ncn[nH]2)c(C)cc1Br	10	-65	.
C[C@H](CO)N1C[C@H](C)[C@@H](CN(C)Cc2ccncc2)Oc2c(NC(=O)c3nc4ccccc4s3)cccc2C1=O	74	11	-25
C[C@H](CO)N1C[C@H](C)[C@@H](CN(C)CC2CCCCC2)Oc2c(NC(=O)c3ccc(-c4nccs4)cc3)cccc2C1=O	104*	51	8
Cc1cc(NC(=O)CCCN2C(=O)c3cccc4cccc(c34)C2=O)n(-c2ccccc2)n1	-3	-8	.
COc1ccc(OC)c(C(=O)c2coc3ccc(O)cc23)c1	136*	-5	20
C[C@@H]1CCCCO[C@H](CN(C)S(=O)(=O)c2ccc(F)cc2)[C@@H](C)CN([C@H](C)CO)C(=O)c2cc(NS(=O)(=O)c3ccc(Cl)cc3)ccc2O1	67	18	13
C[C@@H]1O[C@@H](O[C@@H]2[C@@H](O)[C@H](Oc3c(-c4ccc(O)cc4)oc4cc(O)cc(O)c4c3=O)O[C@H](CO)[C@H]2O)[C@H](O)[C@H](O)[C@H]1O	12	-3	4
CC(Oc1ccc(Cl)cc1Cl)C(=O)Nc1cccc(-c2nnc(-c3ccccc3)o2)c1 (stereo unspecified)	35	-51	.
COc1ccc(NC(=O)Nc2cccc3c2O[C@@H](CN(C)S(=O)(=O)c2ccc(C)cc2)[C@@H](C)CN([C@H](C)CO)C3=O)cc1	11	-19	94*
C[C@@H]1CN([C@@H](C)CO)C(=O)c2cccc(NC(=O)Nc3ccccc3)c2O[C@@H]1CN(C)S(=O)(=O)c1ccc(F)cc1	61	21	-36
O=C(COC(=O)c1c(C(F)(F)F)cccc1C(F)(F)F)c1ccc(Cl)cc1	111*	-8	-2
O=C(Nc1cc(C(F)(F)F)cc(C(F)(F)F)c1)C(=S)NCCNc1cccc2ccccc12	65	-2	23
O=Nc1c(O)n(CC(=O)Nc2ccccc2)c2ccccc12	16	-23	-38
C[C@@H]1CN([C@H](C)CO)C(=O)Cc2cc(NC(=O)Nc3cccc4ccccc34)ccc2O[C@H]1CN(C)CC1CCCCC1	9	3	.
Cc1ccc(C2=NNC(=O)C(c3cn(CCC#N)c4ccccc34)C2)cc1 (stereo unspecified)	21	14	.
Cc1cc(C)cc(NC(=O)CN(c2ccccc2F)S(C)(=O)=O)c1	8	-14	.
C[C@]12CCC3c4ccc(O)cc4CCC3C1CCC2=O (stereo partly specified)	19	-32	89*
C[C@@H]1CN([C@@H](C)CO)C(=O)Cc2cc(NS(=O)(=O)c3ccccc3)ccc2O[C@@H]1CN(C)Cc1ccc(Oc2ccccc2)cc1	63	26	12
C[C@@H]1CN([C@H](C)CO)C(=O)c2cc(NC(=O)Nc3ccc(C(F)(F)F)cc3)ccc2O[C@H]1CN(C)Cc1ccc(-c2ccccc2)cc1	126*	10	-12
O=C(COc1ccc(Cl)cc1Cl)Nc1cc(C(=O)O)cc(C(=O)O)c1	15	-13	.
C[C@@H]1CN([C@H](C)CO)C(=O)c2cc(NC(=O)Nc3ccc4c(c3)OCO4)ccc2O[C@@H]1CN(C)S(=O)(=O)c1ccc(F)cc1	95*	17	.
SMILES	NOMO-1 viab	MITF inhib	Hedgehog inh
C[C@@H]1CN([C@H](C)CO)C(=O)Cc2cc(NC(=O)Nc3ccc(C(F)(F)F)cc3)ccc2O[C@@H]1CN(C)Cc1ccc(Oc2ccccc2)cc1	115*	-1	54
Cc1cc(-c2ccccc2)nc2c1/C(=N\O)CC(C)(C)C2	101*	-23	-8
C[C@H]1CN([C@@H](C)CO)C(=O)c2cccc(N(C)C)c2O[C@H]1CN(C)Cc1ccc(C(F)(F)F)cc1	27	-6	-7
C[C@@H]1CN([C@@H](C)CO)C(=O)c2cccc(NC(=O)c3nc4ccccc4s3)c2O[C@@H]1CN(C)S(=O)(=O)c1ccccc1	102*	37	-44
Cc1ccc(S(=O)(=O)Nc2cccc3c2O[C@@H](CN(C)C(=O)NC2CCCCC2)[C@@H](C)CN([C@@H](C)CO)C3=O)cc1	27	4	-21
O=C(CSc1nnc(-c2cccc3ccccc23)o1)Nc1cccc(F)c1	-10	12	.
COc1ccc(Oc2c(C(F)(F)F)oc3cc(OCC(=O)Nc4ccccc4F)ccc3c2=O)cc1	96*	47	.
COc1ccc(-c2nn(C)c(=O)c3ccccc23)cc1CNC(=O)c1ccc([N+](=O)[O-])cc1	8	7	.
COc1cc2c(cc1OC)CN(C(=O)CSc1ncnc3sc4c(c13)CCC(C)C4)CC2 (stereo unspecified)	-25	8	.
C[C@@H]1CN([C@@H](C)CO)C(=O)c2cc(NC(=O)Nc3ccccc3)ccc2O[C@@H]1CN(C)Cc1ccncc1	4	1	.
COc1ccc(CN(C)C[C@@H]2Oc3c(NC(=O)Nc4ccc(F)cc4)cccc3C(=O)N([C@@H](C)CO)C[C@H]2C)cc1	110*	18	30
C[C@@H]1CN([C@H](C)CO)C(=O)Cc2cc(NC(=O)CCN3CCOCC3)ccc2O[C@H]1CN(C)Cc1ccc(C(=O)Nc2ccccc2N)cc1	-3	-5	.
COCCC(=O)C1=CSC2=C(C(=O)CC(C)(C)C2)C1c1ccncc1 (stereo unspecified)	46	20	60
c1ccc(-c2cnc(SCc3nc4ccccc4[nH]3)[nH]2)cc1	20	14	.
Clc1ccccc1/C=C/C=Nc1ccc(N2CCOCC2)cc1	122*	-50	27
COc1ccc(C2C(C(=O)Nc3ccccc3)=C(C)Nc3ncnn32)cc1O (stereo unspecified)	-18	-5	.
C[C@H](CO)N1C[C@H](C)[C@@H](CN(C)Cc2ccc(-c3ccccc3)cc2)Oc2c(NC(=O)c3ccncc3)cccc2C1=O	83*	34	64
CS(=O)(=O)N(CC(=O)O)c1cc(Cl)c(Cl)cc1Cl	-7	-11	.
Oc1ccc2c(c1O)OCC1c3cc4c(cc3OC21)OCO4 (stereo unspecified)	105*	-12	29
C[C@@H]1CN([C@@H](C)CO)C(=O)c2cc(NC(=O)Nc3ccccc3)ccc2O[C@H]1CN(C)Cc1ccc(-c2ccccc2)cc1	112*	16	9
C[C@@H]1CN([C@@H](C)CO)C(=O)c2cc(NC(=O)Nc3cccc4ccccc34)ccc2O[C@@H]1CN(C)CC1CCCCC1	118*	-52	39
Cc1ccc(NC(=O)N(C2=NCC(C)(C)S2)c2ccc(F)c(Cl)c2)cc1	-4	-54	-15
CCc1ccccc1OCC(=O)Nc1ccc(C)cc1[N+](=O)[O-]	-5	-41	.
C[C@@H]1CN([C@H](C)CO)C(=O)c2cccc(NC(=O)C3CC3)c2O[C@H]1CN(C)S(=O)(=O)c1cccs1	-13	-11	-16
COc1ccc(-n2c(SCC(N)=O)nnc2-c2cccs2)cc1	-4	0	.
N#CC(=C1SCCCCS1)S(=O)(=O)c1ccc(Cl)cc1	29	-26	2
C[C@H](CO)N1C[C@H](C)[C@H](CN(C)Cc2ccc(Cl)c(Cl)c2)Oc2ccc(NC(=O)C3CCCCC3)cc2C1=O	37	29	.

Source: PubChem BioAssay (Broad Institute)
